This passage reports inhibition results from PubChem BioAssay AID2599 (Sanford-Burnham Center for Chemical Genomics, 2010).

Screen size: about 330,000 compounds; about 5,800 (1.8%) were called active.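 How the source made its calls: active means inhibition above about 50% at the single tested dose (limit read from the data); inactive means the rest.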 For the sample, actives were picked, then their nearest neighbours and some compounds at random.

The target of the experiment is Sentrin-specific protease 6 (Homo sapiens) (UniProt Q9GZR1). The experiment is described as follows: SENP6 protease inhibitors, primary screen, biochemical, luminescence, uHTS (AID 2599).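 Further: plate controls were DMSO wells with enzyme for no effect and DMSO wells lacking enzyme for full effect.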 As to conditions: Recombinant SENP6 catalytic domain, aminoluciferin luminescence; at 10 µM; active compounds read high.
Sentrin-specific protease 6 (Homo sapiens), sequence (Q9GZR1 628-1112 limits assumed): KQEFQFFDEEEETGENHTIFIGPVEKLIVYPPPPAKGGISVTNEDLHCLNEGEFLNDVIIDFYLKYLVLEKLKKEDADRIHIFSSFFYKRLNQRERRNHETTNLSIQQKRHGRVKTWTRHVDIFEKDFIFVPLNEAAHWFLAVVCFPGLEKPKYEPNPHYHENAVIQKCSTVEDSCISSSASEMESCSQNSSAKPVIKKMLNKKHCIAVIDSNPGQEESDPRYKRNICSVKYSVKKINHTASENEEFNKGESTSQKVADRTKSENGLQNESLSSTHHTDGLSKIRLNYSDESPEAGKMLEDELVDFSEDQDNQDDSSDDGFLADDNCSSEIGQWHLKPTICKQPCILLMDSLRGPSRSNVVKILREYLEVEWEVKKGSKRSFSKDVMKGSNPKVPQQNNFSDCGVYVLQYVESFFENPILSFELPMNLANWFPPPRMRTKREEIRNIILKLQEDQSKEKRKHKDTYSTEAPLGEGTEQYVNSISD
In general, inhibition refers to the drop in the measured response relative to a control, in per cent. For the compound `Cc1ccc(NC(=O)C(=O)NCC2CCN(C(=O)c3cccc([N+](=O)[O-])c3)CC2)cc1`, the inhibition is 0.692% (inactive).

Take `CCOC(=O)C1C(=O)NCC1c1ccccc1` (centres undefined): the inhibition was -10.2% (inactive).

As for `C=CCN(c1ccc(C(=O)Nc2cc(C)cc(C)c2)cc1)S(C)(=O)=O`, the inhibition was 7.58% (inactive).

`CSc1ccccc1-c1nnc(-c2ccc(Cl)cc2)o1`: the inhibition is 26.3% (inactive).

On to `CCCCCCCCCOC1OC(CO)C(O)C(O)C1NC(C)=O` (centres undefined), for which the inhibition is -4.5% (inactive).

Take `COc1ccc(/C=C/c2noc(-c3ccccc3OC(C)=O)n2)cc1`: the inhibition was 89.4% (active).

As to `O=C(Nc1nccs1)C1CCN(S(=O)(=O)c2ccc(Cl)c(C(F)(F)F)c2)CC1`, the inhibition is -4.6% (inactive).

Turning to `COc1ccc(C(=O)Nc2ccccc2C(=O)N/N=C/c2ccc(O)c(OC)c2)cc1`, the inhibition is 98.7% (active).

As to `O=C(N/N=C/c1cccnc1)c1ccc(NC(=O)c2ccc(F)cc2)cc1`, the inhibition was -21.5% (inactive).

Consider `O=C1c2ccccc2C(=O)N1Cc1cc(-c2ccccc2Cl)no1`, for which the inhibition is -13.7% (inactive).

Consider `CC1CN(C(=S)Nc2cccc(F)c2)CC(C)O1` (centres undefined), for which the inhibition was 15.9% (inactive).

As to `CCOc1ccc(C(=O)Nc2cccc(SC)c2)cc1`, the inhibition was 91.4% (active).

Take `Cc1cccc(C(=O)OCC(=O)Nc2ccc(F)cc2)c1`: the inhibition is -14% (inactive).

As for `Clc1ccc(-c2cc(-c3ccccn3)on2)c(Cl)c1`, the inhibition is 95.1% (active).

For the compound `CC(C(=O)N1CCc2ccccc21)N(C)CC(=O)Nc1ccc(F)cc1` (centres undefined), the inhibition is -18.7% (inactive).

As for `Cc1noc(C)c1CSCC(=O)Nc1nc2ccc(Oc3ccccc3)cc2s1`, the inhibition was 14.7% (inactive).

Regarding `CC(Sc1nnc(COc2ccccc2)n1-c1ccccc1)C(=O)O` (centres undefined), the inhibition was -16.5% (inactive).

Turning to `C/C(N)=C(\C#N)C(=O)NCCc1ccccn1`, the inhibition is -4.65% (inactive).

`O=C(COC(=O)c1ccccn1)Nc1cccc2ccccc12`: the inhibition is -9.05% (inactive).

In the case of `O=C(Nn1c(-c2ccc(Cl)cc2)nc2ccccc2c1=O)c1cccnc1Cl`, the inhibition was 1.41% (inactive).

`Nc1ccc(N=Nc2ccccc2Cl)c(N)n1`: the inhibition was 81.2% (active).

On to `Cc1cc(C(=O)N/N=C\C(Br)=C\c2ccccc2)c(C)o1`, for which the inhibition is 54.2% (active).

Regarding `Cn1nnnc1SCC(=O)Nc1cccc(S(=O)(=O)N2CCCCC2)c1`, the inhibition is -12.9% (inactive).

For `COc1ccc(-n2nnnc2-c2nc3ccccc3s2)cc1`, the inhibition is 54.6% (active).

Turning to `C=CCOc1ccc(Cl)cc1CNCCCN1CCOCC1`, the inhibition is 7.54% (inactive).

For `CCCC(=O)N(CCN1CCOCC1)c1nc2ccc(OCC)cc2s1`, the inhibition was -4.24% (inactive).

Consider `Cc1nc2ccccc2c(=O)n1-c1ccc(F)c(NC(=O)c2cccs2)c1`, for which the inhibition is 1.23% (inactive).

Take `CC(NC(=S)Nc1ccc(S(N)(=O)=O)cc1)c1ccc2c(c1)OCO2` (centres undefined): the inhibition was 7% (inactive).

On to `Cc1ccc(OCc2nc3ccccc3n2C)cc1`, for which the inhibition was 65.3% (active).

On to `O=c1c2c(nc3n1CCCCC3)sc1c(O)cccc12`, for which the inhibition is 51.8% (active).

`O=C(NC1CC1)c1ccc(-c2ccccc2)cc1`: the inhibition was -15.5% (inactive).

For `Cc1cc(N/C=C\C(=O)c2ccc(Cl)c(Cl)c2)no1`, the inhibition was -3.41% (inactive).

Regarding `O=C(CSc1nc2[nH]ncc2c(=O)[nH]1)Nc1ccc(F)cc1`, the inhibition was -4.08% (inactive).

`COCCCNC(=O)Cn1c(=O)n(Cc2ccccc2Cl)c(=O)c2cc(OC)c(OC)cc21`: the inhibition is -8.65% (inactive).

On to `Cc1ccc(C)c(Cn2cnc3c(oc4ccccc43)c2=O)c1`, for which the inhibition is 9.24% (inactive).

As to `Cc1cccc(/C=N/NC(=O)CNc2cccc3ccccc23)n1`, the inhibition was 78.3% (active).

In the case of `O=C(NCCN1CCCC(O)C1)c1cc(COc2c(F)cccc2F)on1` (centres undefined), the inhibition is 4.9% (inactive).

`CC(=O)Nc1ccc(S(=O)(=O)Nc2nc3n(n2)C(c2ccccc2)CC(=O)N3)cc1` (centres undefined): the inhibition is -18.6% (inactive).

In the case of `O=C(c1ccc(F)cc1)n1c(=S)nc2ccccn21`, the inhibition was 71.7% (active).

Consider `C/C=C/C=C/C(=O)O`, for which the inhibition is -2.25% (inactive).

On to `CCCCSc1nnc(-c2ccc(C)cc2)o1`, for which the inhibition is 50.8% (active).

For `Cc1nc(NC(=O)c2cccc(Cl)c2)sc1-c1csc(Nc2cccc(Cl)c2)n1`, the inhibition was 20% (inactive).

In the case of `CCOC(=O)Cc1ncccc1C(=O)Nc1ccc(OC)cc1`, the inhibition is 10.7% (inactive).

Regarding `Cc1cc(NC(=O)CN2C(=O)NC(CC(C)C)C2=O)no1` (centres undefined), the inhibition was -8.76% (inactive).

For the compound `O=C(CCC(=O)OCC(F)(F)C(F)F)NCc1ccccc1`, the inhibition is -6.23% (inactive).

Regarding `COc1cc(SC)ccc1C(=O)Nc1nc(C)cs1`, the inhibition is 97.3% (active).

With `Cc1cc2nc(SCCN3CCOCC3)[nH]c2cc1C`, the inhibition was 1.61% (inactive).

On to `N#Cc1cc([N+](=O)[O-])ccc1NCC1CCCO1` (centres undefined), for which the inhibition was -15.1% (inactive).

On to `C=CCC(NC(=O)Cc1ccccc1)C(=O)NCCC` (centres undefined), for which the inhibition is -9.67% (inactive).

With `O=C(CCNC(=O)c1ccccc1)Nc1nc2ccccc2s1`, the inhibition was -6.27% (inactive).

Regarding `Nc1ccccc1/C=N\N=C/c1ccccc1N`, the inhibition is 60.6% (active).

For the compound `CCC(=O)Nc1ccc(C(=O)Nc2cccc(OC)c2)cc1`, the inhibition is 51.2% (active).

Turning to `CCCCCCC12CCC(C(=O)O)(CC1)CC2`, the inhibition was -27.4% (inactive).

For `O=C(/C=C/c1ccc([N+](=O)[O-])o1)NNC(=O)c1ccc(F)cc1`, the inhibition was -1.45% (inactive).

As for `COc1ccccc1/C=N/Nc1nc(C)c(C(C)=O)s1`, the inhibition was -28% (inactive).

On to `CC(C)(C)NC(=O)Cn1c(SCC(=O)Nc2nccs2)nc2ccccc21`, for which the inhibition is 1.04% (inactive).

For `CC(=O)Oc1cccc(C(=O)Nc2ccccc2NC(=O)c2cccc(OC(C)=O)c2)c1`, the inhibition was 7.29% (inactive).

Turning to `O=C(CSC(=S)N1CCOCC1)c1ccccc1`, the inhibition is 60.8% (active).

Turning to `O=C(Nn1cnc2ccccc2c1=O)c1ccccc1`, the inhibition is -4.91% (inactive).

Take `COc1ccccc1CCC(=O)OCC(=O)N1CCN(S(=O)(=O)c2ccc(C)cc2C)CC1`: the inhibition is -9.38% (inactive).

Consider `CN1C(=O)/C(=N/OC(=O)c2ccccc2Br)c2ccccc21`, for which the inhibition is 20.2% (inactive).

`CCOC(=O)C1(Cc2ccccc2C(F)(F)F)CCN(C(=O)c2cc(C)n(C)n2)CC1`: the inhibition is -1.7% (inactive).

For the compound `COc1cccc(CNn2cn[nH]c2=S)c1OCc1ccccc1`, the inhibition is -3.63% (inactive).

Consider `CC[C@]1(c2ccccc2OC)C(=O)N(C(=O)OC)N1C(=O)OC`, for which the inhibition was 0.734% (inactive).

Turning to `O=C(Cn1c(=S)nc2ccccn21)N1CCc2ccccc2C1`, the inhibition was -12.6% (inactive).

In the case of `Brc1ccc(C2CC(c3ccccc3)=Nc3ccccc3N2)cc1` (centres undefined), the inhibition is 81.3% (active).

Take `N=c1c2c3c(sc2ncn1CCCN1CCOCC1)CCCCC3`: the inhibition was 3.22% (inactive).

Turning to `CCOc1ccc(S(=O)(=O)N2CCC(C(=O)OCc3ccc(OC)cc3)CC2)cc1`, the inhibition was -11.1% (inactive).

Take `O=C(Cc1ccc(S(=O)(=O)N2CCOCC2)s1)NCCC(c1ccccc1)c1ccccc1`: the inhibition is -9.6% (inactive).

`FC(F)(F)c1ccc(-n2cn[nH]c2=S)cc1`: the inhibition was -14.6% (inactive).

Regarding `COc1cccc(C(=O)Nc2nnc(S(=O)(=O)N3CCCCC3)s2)c1`, the inhibition was 0.355% (inactive).

In the case of `CCc1nc2sc3c(Cl)ncnc3c2c2c1CCCC2`, the inhibition is -2.17% (inactive).

In the case of `CCCCOc1ccc(-c2ncc(C(=O)OCC)c(N)n2)cc1`, the inhibition was -8.7% (inactive).

With `O=C(Cc1ccc(S(=O)(=O)N2CCCC2)s1)NC1CCCCCC1`, the inhibition is -13.1% (inactive).

Consider `COc1ccc(N=C(C)c2sc3ccccc3c2O)cc1`, for which the inhibition is 82.8% (active).

Consider `CC1(C)Cc2c(sc3nc4n(c(=N)c23)CCCCC4)CO1`, for which the inhibition is -4.65% (inactive).

In the case of `COc1ccc(C(CNC(=O)c2cc3c(s2)CCCC3)N2CCOCC2)cc1` (centres undefined), the inhibition is 3.85% (inactive).

Regarding `CN(CC(=O)Nc1ccc(Cl)cc1)C(=O)CNC(=O)c1ccc2ccccc2c1`, the inhibition was 64.9% (active).

As for `CCN1CCN(C(=O)/C=C\C(=O)O)CC1`, the inhibition was -13.9% (inactive).

Consider `CCN1CCN(c2nc(Nc3cccc(F)c3)nc(N)c2[N+](=O)[O-])CC1`, for which the inhibition was -5.24% (inactive).

With `COc1ccc(N2CCN(C(=O)/C(C#N)=C/c3ccccc3)CC2)cc1`, the inhibition was 1.08% (inactive).

In the case of `CCCc1ccc(OCc2ccc(C(=O)N/N=C/c3cccc([N+](=O)[O-])c3)o2)c(OC)c1`, the inhibition was -3.27% (inactive).

Take `CC1(C)CC(=O)C2=C(C1)NCN(CCCN1CCOCC1)C2`: the inhibition is 1.73% (inactive).

For `CC(OC(=O)CN1C(=O)COc2ccccc21)C(=O)NCc1ccc(F)cc1` (centres undefined), the inhibition was -3.56% (inactive).

Take `CC(OC(=O)CNS(=O)(=O)/C=C/c1ccccc1)C(=O)Nc1ccc(S(=O)(=O)N2CCCC2)cc1` (centres undefined): the inhibition is 1.69% (inactive).

For `COc1ccc2oc(=O)cc(CN3CCOCC3)c2c1`, the inhibition is -0.296% (inactive).

On to `O=S(=O)(c1ccc(Br)c2ccccc12)N1CCOCC1`, for which the inhibition was -3.67% (inactive).

In the case of `CCOC(=O)C1C(c2ccc(OC)c(OC)c2)c2c([nH][nH]c2=O)CC1(C)O` (centres undefined), the inhibition is -17.3% (inactive).

`Cc1cc(C(=O)Nc2nnc(C3CC3)s2)c(C)s1`: the inhibition was 76.1% (active).

Consider `Cc1cccc(Nc2ccccc2C(=O)NCc2ccco2)c1C`, for which the inhibition is 2.61% (inactive).

Regarding `CCOC(=O)c1cnc(COc2ccccc2Cl)[nH]c1=O`, the inhibition was -27.6% (inactive).

`Cc1c(Cl)cccc1NC(=O)NCCCN1CCCC1=O`: the inhibition is 2.62% (inactive).

For the compound `N#Cc1cc([N+](=O)[O-])ccc1Oc1cccc(/C=N/NC(=O)c2ccc(Cl)cc2)c1`, the inhibition is -30.8% (inactive).

Consider `Cc1noc(C)c1COC(=O)COc1ccc(-c2ccccc2)cc1`, for which the inhibition is 4.53% (inactive).

In the case of `Nc1cccc(CCc2nc3ccccc3[nH]2)c1`, the inhibition is -9.91% (inactive).

With `COc1ccc(S(=O)(=O)NC(C)C(=O)N2CCCCCC2)cc1` (centres undefined), the inhibition was -11.4% (inactive).

In the case of `CSc1nnc2ccc(-c3ccc(C)cc3)nn12`, the inhibition was -11.1% (inactive).

Turning to `O=C(Nc1cccc2ccccc12)c1onc2c1CCCC2`, the inhibition was 84% (active).

`C/C(=C\C(=O)c1cccnc1)Nc1ccc(C)c(C)c1`: the inhibition is 6.26% (inactive).
